# Columns and labels:
# Conditions in all cases: concentration: 1 μM, replicates: in singlicate; n = 1
# MST1R = test system: MST1R
# MST1 = test system: T1, MST1
# T1 construct: gene STK4
# MST2 = test system: T2, MST2
# T2 construct: gene STK3
# MST3 = test system: T3, MST3
# T3 construct: gene STK24
# MST4 = test system: MST4
# MTOR = test system: MTOR
# MUSK = test system: MUSK
# MYLK2 = test system: MYLK2
# MYLK4 = test system: MYLK4
# MYLK = test system: MYLK
# 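Further: KINOMEscan kinase panel screen.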
Compound,%Inh (MST1R) [%],%Inh (MST1) [%],%Inh (MST2) [%],%Inh (MST3) [%],%Inh (MST4) [%],%Inh (MTOR) [%],%Inh (MUSK) [%],%Inh (MYLK2) [%],%Inh (MYLK4) [%],%Inh (MYLK) [%]
COc1ccc(CSc2nnc(-c3ccc4nccn4c3)o2)cc1C(F)(F)F,0,0,0,15,7,0,9,8,21,0
Cc1ccc(NC(=O)c2ccc(Cl)cc2)cc1-c1ccc(C(=O)Nc2ccncc2)cc1 [GSK1398467],28,9,0,4,0,0,2,0,0,2
CCn1c(-c2ccccc2)nc2cnccc21 [SB-733416],11,27,6,0,0,31,16,0,2,0
O=C(Nc1n[nH]c2nc(-c3cccs3)c(Br)cc12)C1CC1 [SB-735297],0,3,4,0,5,0,0,99.4,29,29
CNc1nc(-c2ccc3c(N)n[nH]c3c2)cc(N2C[C@@H](C(=O)NC3CCCCC3)OC[C@H]2C)n1 [GSK2375584],30,0,0,18,0,0,16,0,0,18
Cn1cncc1C(=O)NC1CCN(c2ccnc(Nc3ccc(F)cc3)n2)C1 (stereo not shown) [GSK1379717],34,0,34,0,0,0,0,1,0,0
Cc1ccc(NC(=O)Nc2ccccc2)cc1-c1ccc(C(=O)Nc2ccncc2)cc1 [GSK1398471],29,0,0,0,0,0,4,0,3,20
Cc1cnc(N)c(/C=C/c2cncc(C(=O)NCCc3ccc(Cl)cc3Cl)c2)c1.Cl [GSK190937],29,0,0,5,0,6,0,0,62,20
Cc1ccccc1-c1cc(-c2c[nH]nc2-c2ccccn2)ccn1 [GW680061],12,0,0,0,10,30,10,0,0,1
COc1ccc(CSc2nnc(-c3ccc4c(c3)CCO4)o2)cc1,13,0,0,0,0,0,0,0,3,0
COc1ccc(-c2coc3ccc(-c4nnc(C)o4)cc23)cc1,0,0,0,0,0,5,4,18,14,0
COc1ccc(Nc2nccc(N3CCC(NC(=O)c4cc5ccccc5s4)C3)n2)cc1 (stereo not shown) [GSK1379738],27,0,0,0,0,15,0,0,3,11
O=C1NC(=O)C(c2ccc(Cl)cc2)=C1Nc1cccc(Cl)c1 [SB-317651],9,6,43,13,0,8,7,30,0,0
Cc1ccc(-c2nc(Nc3ccncc3)c3ccccc3n2)s1 [GSK189015],37,6,21,11,5,10,17,26,7,19
Cn1cncc1-c1cc2c(Nc3ccc(OCc4ccccc4)cc3)ncnc2cn1 [GW281179],49,0,0,0,0,3,12,10,0,9
Fc1ccc(-c2nc[nH]c2-c2ccncc2)cc1 [SB-217360],0,13,0,0,0,4,0,0,0,3
O=C1NC(=O)C(c2ccc(Cl)cc2)=C1Nc1ccc(O)cc1 [SB-340867],0,0,0,0,0,0,0,0,3,11

Compound,%Inh (MST1R) [%],%Inh (MST1) [%],%Inh (MST2) [%],%Inh (MST3) [%],%Inh (MST4) [%],%Inh (MTOR) [%],%Inh (MUSK) [%],%Inh (MYLK2) [%],%Inh (MYLK4) [%],%Inh (MYLK) [%]
COc1nccc(-c2c(-c3ccc(F)cc3)ncn2CCCN2CCOCC2)n1 [SB-282852],0,0,22,0,0,0,0,56,0,18
O=c1cc(N2CCOCC2)nc2n(Cc3ccccc3F)ccn12 [GSK2297428],26,8,0,0,0,13,0,0,0,12
COc1cccc(NC(=O)Nc2ccc(C)c(-c3ccc(C(=O)Nc4ccncc4)cc3)c2)c1 [GSK1398474],57,18,0,10,0,0,1,4,3,31
CCCCc1nn2ncccc2c1-c1ccnc(NC2CC2)n1 [GW684374],38,0,15,0,0,5,19,0,52,0
Nc1ncnc2occ(-c3ccc4c(c3)CCN4C(=O)Cc3cc(F)ccc3F)c12 [GSK2645446],11,21,0,13,0,3,3,27,7,9
O=c1cc(N2CCOCC2)nc2n(Cc3cccc(Cl)c3Cl)c3ccccc3n12 [GSK2299009],44,39,9,6,0,19,39,17,13,31
CCn1c(-c2c(N)noc2C)nc2cnccc21 [SB-737856],3,15,0,0,0,28,6,7,9,6
Cc1ccc(NC(=O)Nc2ccc(Cl)c(C(F)(F)F)c2)cc1-c1ccc(C(=O)Nc2ccncc2)cc1 [GSK1398470],38,9,0,13,0,16,10,0,2,24
COC(=O)C(NC(=O)NC1CCN(c2ccnc(Nc3ccc(F)cc3)n2)C1)c1ccccc1 (stereo not shown) [GSK1379712],35,0,28,3,0,31,12,10,13,12
Cc1c(Cn2c(C)c(C)n3c(=O)cc(N4CCOCC4)nc23)cccc1C(F)(F)F [GSK2328680],12,2,0,6,0,32,45,7,0,14
CS(=O)(=O)CCNCc1nc(-c2ccc3ncnc(Nc4ccc5c(cnn5Cc5ccccc5)c4)c3c2)cs1.Cl.Cl [GW569716],10,3,0,0,0,17,0,0,10,0
COC(=O)C(Cc1ccccc1)NC(=O)NC1CCN(c2ccnc(Nc3ccc(F)cc3)n2)C1 (stereo not shown) [GSK1379714],39,5,0,3,0,33,8,0,13,11
COc1ccc(Nc2nccc(-c3ccc(NC(=O)c4cc5cc(F)ccc5[nH]4)cc3)n2)cc1 [GSK1229496],7,0,0,0,0,20,0,0,28,6
COc1ccc(CSc2nnc(-c3ccc4ncsc4c3)o2)cc1C(F)(F)F,0,0,0,0,0,8,1,16,1,0
CNCc1ccc2nc(NC(=O)c3ccc(C(C)(C)C)cc3)cn2c1,18,16,25,7,24,2,0,7,1,24
Nc1nccc(-c2c(-c3ccc(F)cc3)ncn2C2CCN(Cc3ccccc3)CC2)n1 [SB-219980],0,17,8,0,0,23,0,0,0,0
CS(=O)(=O)Cc1ccc(Nc2nccc(-c3c(-c4cccc(NC(=O)C5CCCCC5)c4)nn4ncccc34)n2)cc1 [GSK350559],11,11,44,3,23,18,0,0,0,31

# From article PMC5540273 (PLoS ONE, 2017)
